The panel holds about 83,000 compounds, 20% with a hit somewhere; the sample as a whole holds those more often.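 Note: values are percent growth. 100 is the growth of untreated cells, values between 100 and 0 indicate rising inhibition; between -100 and 0 indicates cell death.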 Values without a mark were called inactive. The source made the active and inactive calls. The calls were made as follows: active = growth percent below 10; inactive = the rest.

For 12 compounds, growth results are on record in PubChem BioAssay (NCI).

Test systems include NCI-H226 lung; NCI-H322M lung; HOP-62 NSCLC; NCI-H460 lung; HOP-92 NSCLC; NCI-H522 lung; A549/ATCC NSCLC; 786-0 renal; COLO 205 colon.
What all share (assay): NCI-60 one-dose screen, 48 h (100 = growth as untreated, 0 = no growth, -100 = all killed)
Holding throughout (conditions): 10 µM unless noted

Turning to `O=c1c2cc(F)ccc2sc2c(NCCCNCCO)nc3ccccc3c12`, the growth with NCI-H226 lung is 80.8%; in the experiment with NCI-H322M lung, 50%; in the experiment on HOP-62 NSCLC, 46.5%; in the experiment on NCI-H460 lung, -71.3% (active); in the experiment with HOP-92 NSCLC, 3.78% (active); in the experiment on NCI-H522 lung it was 20.4%. For the same compound, the growth is 33.9% in the experiment on A549/ATCC NSCLC, 51.9% in the experiment on 786-0 renal and -56.4% (active) in the experiment on COLO 205 colon.
Turning to `O=C(Nc1ccc(Cl)cc1F)c1ccccc1O`, the growth with NCI-H226 lung is 25.6%; in the experiment with NCI-H322M lung, 36.3%; in the experiment with HOP-62 NSCLC, 42.6%; in the experiment on NCI-H460 lung, 27.5%; with HOP-92 NSCLC, -14.5% (active); with NCI-H522 lung, 11%. Further, the growth with A549/ATCC NSCLC is 46.3%; with 786-0 renal, 50.6%; in the experiment on COLO 205 colon, 98.2%.
For the compound `NCCNc1nc2ccccc2c2c(=O)c3cccc(F)c3sc12`, the growth is 78.5% with NCI-H226 lung; 64.7% in the experiment on NCI-H322M lung; 58% in the experiment with HOP-62 NSCLC; 13.8% in the experiment with NCI-H460 lung; 59.9% in the experiment with HOP-92 NSCLC; 59.2% with NCI-H522 lung. The growth in the experiment with A549/ATCC NSCLC is 41.1%; in the experiment with 786-0 renal, 76.7%; with COLO 205 colon, 26.6%.
`COc1cccc(Cc2nn3cc(-c4ccccc4)nc3s2)c1`: the growth is 110% with NCI-H226 lung; 91.8% with NCI-H322M lung; 95.2% in the experiment on HOP-62 NSCLC; 105% in the experiment with NCI-H460 lung; 84.8% in the experiment on HOP-92 NSCLC; 70.3% in the experiment with NCI-H522 lung. Besides, the growth with A549/ATCC NSCLC was 94.4%; in the experiment with 786-0 renal it was 52%; in the experiment on COLO 205 colon, 106%.
For `CCOC(=O)c1cn2ncnc(Oc3ccc(NC(=O)NCCN(CC)CC)c(Cl)c3)c2c1C`, the growth in the experiment with NCI-H226 lung was 91.5%; in the experiment on NCI-H322M lung it was 98.7%; in the experiment with HOP-62 NSCLC, 84.2%; in the experiment on NCI-H460 lung it was 104%; in the experiment with HOP-92 NSCLC, 41.5%; in the experiment on NCI-H522 lung it was 72.9%. Besides, the results for the growth with A549/ATCC NSCLC, with 786-0 renal and in the experiment with COLO 205 colon were 91.5%, 72% and 57.2%, respectively.
For `O=[N+]([O-])c1ccccc1NCSc1ccc(Cl)cc1`, the growth with NCI-H226 lung was 91%; in the experiment with NCI-H322M lung, 98.1%; with HOP-62 NSCLC it was 124%; in the experiment with NCI-H460 lung, 95.8%; with HOP-92 NSCLC it was 78.3%; in the experiment on NCI-H522 lung, 90.7%. The growth with A549/ATCC NSCLC was 91.3%; in the experiment on 786-0 renal it was 87.6%; in the experiment on COLO 205 colon, 116%.
Turning to `Cc1ccc2c(-c3cc(-c4ccccc4)nc(N)c3C#N)cc(=O)oc2c1`, the growth in the experiment on NCI-H226 lung is 95.9%; in the experiment with NCI-H322M lung, 96.6%; with HOP-62 NSCLC, 88.3%; in the experiment on NCI-H460 lung it was 101%; in the experiment on HOP-92 NSCLC, 92.3%; with NCI-H522 lung, 68.1%. The growth in the experiment with A549/ATCC NSCLC is 92%; with 786-0 renal, 92.2%; in the experiment with COLO 205 colon it was 108%.
`C[C@H](C(=O)Nc1ccc(S(N)(=O)=O)cc1)S(=O)(=O)c1ccccc1`: the growth with NCI-H226 lung is 98%; in the experiment on NCI-H322M lung, 108%; with HOP-62 NSCLC, 87.6%; with NCI-H460 lung, 108%; in the experiment with HOP-92 NSCLC, 94%; with NCI-H522 lung, 90.7%. The growth with A549/ATCC NSCLC is 102%; in the experiment with 786-0 renal, 101%; in the experiment with COLO 205 colon, 107%.
Regarding `COc1ccc(NC2=C(Br)C(=O)C(C)=C(C)C2=O)cc1`, the growth in the experiment with NCI-H226 lung is 75.5%; with NCI-H322M lung, 89.9%; in the experiment with HOP-62 NSCLC, 84.2%; in the experiment on NCI-H460 lung it was 99.9%; with HOP-92 NSCLC, -73.6% (active); with NCI-H522 lung it was 87.6%. Further, the growth was 99.5% with A549/ATCC NSCLC, 103% in the experiment on 786-0 renal and 115% in the experiment on COLO 205 colon.
`CC([C@H]1CCC2C3CCC4C(=O)C(NC=O)=CC[C@]4(C)C3CC[C@@]21C)N(C)C` (stereo partly drawn): the growth with NCI-H226 lung was 88.5%; in the experiment with NCI-H322M lung, 30.4%; in the experiment with HOP-62 NSCLC, 74.2%; in the experiment with NCI-H460 lung it was -4.84% (active); with HOP-92 NSCLC it was 41.7%; in the experiment on NCI-H522 lung, 96.1%. Also, the values for the growth with A549/ATCC NSCLC, in the experiment with 786-0 renal and in the experiment on COLO 205 colon were 45%, 46.1% and -80.1% (active), respectively.
For the compound `COc1ccc2nc(NC(=O)c3cccnc3Nc3ccc(S(N)(=O)=O)cc3)sc2c1`, the growth in the experiment on NCI-H226 lung is 95.5%; in the experiment with NCI-H322M lung it was 89.8%; in the experiment on HOP-62 NSCLC, 109%; in the experiment on NCI-H460 lung it was 98.9%; in the experiment on HOP-92 NSCLC, 84.9%; in the experiment on NCI-H522 lung it was 95.5%. Further, the growth is 93.5% in the experiment with A549/ATCC NSCLC, 78.3% in the experiment with 786-0 renal and 159% in the experiment on COLO 205 colon.
Consider `Nc1nn(C(=O)Nc2ccc(Cc3ccccc3)cc2)c2ccc(Cl)cc12`, for which the growth in the experiment with NCI-H226 lung is 63.5%; in the experiment with NCI-H322M lung it was 65.9%; in the experiment with HOP-62 NSCLC it was 67.8%; with NCI-H460 lung it was 28.9%; in the experiment with HOP-92 NSCLC, 99.8%; with NCI-H522 lung, 73.1%. The growth was 38.3% in the experiment on A549/ATCC NSCLC, 64% in the experiment with 786-0 renal and 34.9% in the experiment on COLO 205 colon.
